Experimental data as given in PubChem BioAssay AID1159524 (National Center for Advancing Translational Sciences (NCATS), 2015).
Out of some 410,000 compounds screened, about 5,100 (1.2%) were called active. Where a call stands in place of a potency, no number is given. Not shown: some 8% with an inconclusive outcome. The call rests on the fitted dose curve; tested in HEK293T cells. The full list was thinned out, with actives kept by preference.

assay: High Throughput Screening for Foot and Mouth Disease Virus Antivirals; details: FMDV antiviral cell-based qHTS; series mostly up to 57.9 µM; further: read-out not given here; nearly all actives have a fitted effect of over 45% in size
Potency means the concentration at half of the fitted maximal effect.

| Compound | Potency |
| --- | --- |
| CC(=O)Nc1cccc(/C(C)=N/NC(=O)c2c(-c3ccccc3Cl)noc2C)c1 | 25.1 µM (active) |
| CCc1nn(CC(=O)Nc2cc(C)cc(C)c2)c(=O)c2cc3sccc3n12 | inactive |
| CCCCOc1ccc(C(=O)Nc2cccc(-c3nc4ccccc4o3)c2C)cc1 | inactive |
| CC1=C(c2ccc(F)cc2)S(=O)(=O)N=C1N1CCC(C(=O)NCCc2ccccc2C)CC1 | inactive |
| CC1(C(=O)NS(=O)(=O)c2ccccc2)CCN1C(=O)C/C=C/c1ccccc1 (stereo not drawn) | inactive |
| CCCC(=O)Nc1ccc(NC(=O)c2sc3ccccc3c2Cl)cc1 | inactive |
| COc1ccc(CN2CCOc3c(cc(-c4ncc(C(F)(F)F)cc4Cl)cc3OCC3CCCO3)C2)c(O)c1 (stereo not drawn) | inactive |
| COc1cccc(N2CCN(C(=O)Nc3ccc4c(c3)NC(=O)CO4)CC2)c1 | inactive |
| Cc1ccc2nc(COc3ccc(NC(=O)COc4ccccc4F)cc3)cc(=O)n2c1 | inactive |
| COc1ccccc1CNc1ncnc2ccc(-c3c(C)noc3C)cc12 | inactive |
| O=c1c(-c2ccc(F)cc2)nc2cnc(N3CCNCC3)nc2n1Cc1cccs1 | inactive |
| COC(=O)c1ccccc1C(=O)NCc1nc(N2CCCC2)c2cccc(C)c2n1 | inactive |
| Cc1ccc2nc(-c3ccc(C)c(NC(=O)Cc4ccccc4)c3)oc2c1 | inactive |
| CC(C)OC(=O)c1ccc(NCc2cc(O)ccc2O)cc1Cl | 8.91 µM (active) |
| COc1ccccc1Cc1nc2ccccc2nc1SCC(=O)N1CCCc2ccccc21 | inactive |
| CCOC(=O)C1=C(c2ccccc2)Nc2ncnn2C1c1ccc(Cl)cc1 (stereo not drawn) | inactive |
| COc1ccc2[nH]cc(CCNc3nc(-c4cccc(NS(C)(=O)=O)c4)nc4ccccc34)c2c1 | inactive |
| O=c1oc2ccccc2c(O)c1C(c1ccccc1O)c1c(O)c2ccccc2oc1=O | inactive |
| Cc1cc(C)cc(OCC(=O)Nc2c(C(=O)c3ccccc3)oc3ccccc23)c1 | inactive |
| CCN(Cc1ccncc1)C(=O)[C@@H](CO)c1ccccc1 | inactive |
| O=C(CN1Cc2ccccc2OC(c2ccccc2)C1)N1CCCCC1c1cccnc1 (stereo not drawn) | inactive |
| COc1ccc(C2=NS(=O)(=O)N(C)C(C(=O)NC(C)c3ccccc3)=C2)cc1 (stereo not drawn) | inactive |
| COC(=O)C1CCCCN1Cc1ccc2c(c1)CN(Cc1cc(OC)c3c(c1)OCO3)CCO2 (stereo not drawn) | inactive |
| Cc1ccc(CSc2nc3[nH]ncc3c(=O)[nH]2)cc1 | inactive |
| Cc1cc(C)nc(S/C=C/C(=O)c2ccccc2)n1 | 12.6 µM (active) |

| Compound | Potency |
| --- | --- |
| CCC1CN(CCNC(=O)c2cccc(C)n2)Cc2cc(OC)ccc2O1 (stereo not drawn) | inactive |
| CCc1ccc(-c2nn(-c3ccccc3C)cc2C(=O)N2CCN(C3CCS(=O)(=O)C3)CC2)cc1 (stereo not drawn) | inactive |
| Cc1ccc(-n2cc3ccc([N+](=O)[O-])cc3n2)cc1 | inactive |
| Cc1ncc2c(c1CNS(=O)(=O)N(C)C)CCN(C(=O)c1ccccc1F)C2 | inactive |
| COc1cccc(-c2ccc(O)c(CNC3CN4CCC3CC4)c2)n1 (stereo not drawn) | inactive |
| COc1cccc(COc2ccc(N(C)S(=O)(=O)c3ccccc3)cc2)c1 | inactive |
| COc1ccc2c(c1)c(=Cc1ccc(N(C)C)cc1)c1cc(-c3ccccc3)[n+](C)n12 | 14.1 µM (active) |
| CC1CCCN(Cc2nc3c(c(=O)n(C)c(=O)n3C)n2CC(=O)c2ccccc2)C1 (stereo not drawn) | inactive |
| CCCCC(O)(CCCC)C(=O)NN(C(=O)CCl)c1ccccc1 | 31.6 µM (active) |
| CCOc1ccc(NS(=O)(=O)c2ccc(C(=O)NCC3CCCO3)cc2)cc1 (stereo not drawn) | inactive |
| CCc1ccccc1NC(=O)CSc1nc(C)c(C(=O)Nc2ccccc2)c(-c2ccc(Cl)cc2)c1C#N | inactive |
| O=C(Nc1c(-c2ccc(F)cc2)nc2ccccn12)c1cccc(F)c1 | inactive |
| Cc1sc2ncnc(SCC(=O)Nc3ccc(CN4CCCC4)cc3)c2c1C | inactive |
| CCOc1ccc(NC(=O)CN(Cc2ccccc2)S(=O)(=O)c2ccc(Cl)cc2)cc1 | inactive |
| COc1cc(C)c(CN2CCc3nnc(C(C)NC(=O)c4cccnc4)n3CC2)cc1C (stereo not drawn) | inactive |
| CCS(=O)(=O)Nc1cc(C(=O)N2C[C@@H](C)O[C@@H](C)C2)c2c(c1)nc(-c1ccccc1)n2C | inactive |
| CC(C)N1C[C@@H](NCc2ccccc2O)C[C@H]1C(=O)N1CCN(c2cccc(C(F)(F)F)c2)CC1 | inactive |
| Cn1c(=O)c2c(nc(NCCc3ccccc3)n2Cc2ccccc2)n(C)c1=O | 14.1 µM (active) |
| CCOC(=O)C1C(=O)C=C(c2ccc(OC)cc2)CC1c1ccco1 (stereo not drawn) | inactive |
| CCC1(C2CCN(C(=O)c3cccc(F)c3F)CC2)NC(=O)N(CCc2scnc2C)C1=O (stereo not drawn) | inactive |
| O=C(CCl)Nc1ccc(Sc2ccc(NC(=O)CCl)cc2)cc1 | 7.94 µM (active) |
| CC1=Nc2cc(C(=O)N3CCC(C)CC3)ccc2Sc2ccc(Cl)cc21 | inactive |
| Cc1cccc(Cc2c(C)nc3nc(SCc4ccccc4Cl)nn3c2C)c1 | inactive |
| CCN(CC)c1cc(NC2CCCCC2)c2c3c(onc13)-c1ccccc1C2=O | inactive |
| CCOC(=O)CNc1nc2ccccc2n2c(C)nnc12 | inactive |

| Compound | Potency |
| --- | --- |
| C#CCCCCCCCCCCCCCCCC(=O)O | inactive |
| CC(NS(=O)(=O)c1ccc(Br)cc1)C(=O)NCC1CCCO1 (stereo not drawn) | 1 µM (active) |
| Cc1cc(C)cc(CN2CCc3nnc(C(NS(C)(=O)=O)C(C)C)n3CC2)c1 (stereo not drawn) | inactive |
| CN(C)S(=O)(=O)c1ccc(NC(=O)COC(=O)Cn2[nH]c(=O)c3ccccc3c2=O)cc1 | inactive |
| CCc1c2c(nc3ccc(O)cc13)-c1cc3c(c(=O)n1C2)COC(=O)[C@]3(O)CC | inactive |
| CCCN(CCC)CCCNC(=O)Cn1cc2c(n1)-c1c(oc(C(=O)N3CCCC3)c1C)CC2 | inactive |
| c1ccc(CNc2ncncc2-c2cccnc2)cc1 | inactive |
| COc1ccc(Nc2ncnc3ccc(Br)cc23)c(OC)c1 | 3.98 µM (active) |
| Cn1c(-c2sccc2OCc2cccc(C(F)(F)F)c2)n[nH]c1=S | inactive |
| O=C1NC(CC(=O)N2CCC(n3c(C4CCC4)nc4cccnc43)CC2)c2ccccc21 (stereo not drawn) | inactive |
| CN(Cc1cccc2ncccc12)C(=O)c1cnn(-c2nccc(-c3ccccc3F)n2)c1C1CC1 | 3.98 µM (active) |
| Cc1ccc2cc(CCNC(=O)c3c(-c4ccccc4Cl)noc3C)c(=O)[nH]c2c1 | inactive |
| CC1Cc2cc(S(=O)(=O)CCC(=O)Nc3ccc(F)c(Cl)c3)ccc2N1C(=O)C1CC1 (stereo not drawn) | inactive |
| COc1ccc2c3c1OC1CC(O)C=C[C@@]31CCN(C)C2 (stereo partly drawn) | inactive |
| Cc1cccc2nc(CSc3nc4[nH]ncc4c(=O)n3-c3cccc(Cl)c3)cc(=O)n12 | 15.8 µM (active) |
| O=C(CCc1nc(CN2CCN(S(=O)(=O)c3ccc(Br)cc3)CC2)no1)N1CCCCC1 | inactive |
| CCOc1ccc(NC(=O)CC2C(=O)N(c3cccc(OC)c3)C(=O)N2C2CCCCC2)cc1 (stereo not drawn) | inactive |
| CC(C)(C)c1ccc(Oc2ccc(N)cc2)cc1 | 2.51 µM (active) |
| Cc1noc(C)c1-c1nc(Nc2ccccc2)c2ccccc2n1 | inactive |
| NCCCCCC(=O)N/N=C/c1ccc2nccnc2c1 | inactive |
| Cc1ccc2nc(CNC(=O)c3ccccc3)[nH]c2c1 | inactive |
| Cn1cc(-c2nc3cncnc3n(-c3ccccc3)c2=O)c2ccccc21 | inactive |
| CCc1cccc(C)c1Nc1c(-c2ccc(N(C)C)cc2)nc2ncccn12 | inactive |
| COc1ccccc1CN1CC2(CCN(S(=O)(=O)c3ccccc3)CC2)C1 | inactive |
| CC1CCC(N2CC(=O)N(CCC3=CCCCC3)C(c3ccc(F)cc3)C2=O)CC1 (stereo not drawn) | inactive |

| Compound | Potency |
| --- | --- |
| CCN1C(=O)C(=Cc2c(C)n(CC(=O)NCC3CCCO3)c3ccccc23)C(=O)N(CC)C1=S (stereo not drawn) | 25.1 µM (active) |
| O=C(CSc1c2c(nc3ccc(Cl)cc13)CCCC2)NCc1ccco1 | 25.1 µM (active) |
| Cc1ccc(C)c(OCCC(=O)Nc2cccc(S(=O)(=O)N3CCCC3)c2)c1 | inactive |
| Cc1nc2cnc(Nc3ccccc3)nc2n(C[C@H]2CCCO2)c1=O | inactive |
| COc1ccc(CCNc2ncnc3c2cnn3-c2ccc(C)cc2)cc1 | inactive |
| Cc1ccc(C)c(N2CCN(C(=O)CCCCn3c(=O)[nH]c4ccccc4c3=O)CC2)c1 | 20 µM (active) |
| Cc1ccccc1Cn1nc(C)c(NC(=O)c2cc(-c3ccc(F)cc3)on2)c1C | inactive |
| Cc1cccc(NC(=O)c2nc(S(=O)(=O)Cc3ccccc3)ncc2Cl)c1 | 10 µM (active) |
| COc1ccccc1CNc1nc2ccc(Cl)cc2n2cnnc12 | inactive |
| CCc1cc2c(SCC(=O)Nc3ncc(Cl)c(C)c3Cl)ncnc2s1 | inactive |
| COc1ccc(C(C(=O)NC2CCCCC2)N(C(=O)CCl)c2ccccc2Cl)cc1 (stereo not drawn) | inactive |
| COc1ccc(C2Oc3c(I)c(OC)cc(OC)c3CC2O)cc1OC (stereo not drawn) | inactive |
| COCCn1c(=O)c(-c2cccc(F)c2)nc2cncnc21 | inactive |
| CCCCn1c(N)c(N(CCOC)C(=O)c2cccc(S(=O)(=O)N(C)c3ccccc3)c2)c(=O)[nH]c1=O | inactive |
| O=C(c1cc(C(F)(F)F)cc(C(F)(F)F)c1)N1CCC2(CCCN(c3ccccn3)C2)CC1 | inactive |
| Cc1ccc(CN2COc3cc(C)c4c(oc(=O)c5ccccc54)c3C2)cc1 | inactive |
| CC(C)NC(=O)N1CC[C@@]2(CCCN(C(=O)c3cccc(F)c3)C2)C1 | inactive |
| Cc1ccc2nc(NC(=O)C3CCN(S(=O)(=O)c4ccc5c(c4)oc(=O)n5C)CC3)sc2c1 | 12.6 µM (active) |
| Cc1cnc(C)c(-c2cc(F)c3c(c2)CC(CNC(=O)c2cccc(Cn4cccn4)c2)O3)n1 (stereo not drawn) | inactive |
| CCOc1ccccc1N(C)C(=O)c1cc2c(s1)-c1ccccc1OC2 | inactive |
| COc1ccccc1CC(=O)Nc1ccc(S(=O)(=O)N2CCCC2)cc1 | inactive |
| CCOC(=O)c1c(NC(=O)CCl)sc(C(=O)N(CC)CC)c1C | 20 µM (active) |
| COc1ccc(S(=O)(=O)NCC(c2ccc(N(C)C)cc2)N2CCCC2)cc1 (stereo not drawn) | inactive |
